Consider 40 compounds from PubChem BioAssay (NCATS).

Inconclusive results are not listed. Where a call stands in place of a potency, no number is given. Calls of active or inactive are those of the source. The call rests on the fitted dose curve; in most records, active means well fitted cell-killing curve with a large enough effect; inconclusive means small, poorly fitted or top-dose-only effect; inactive means flat fitted curve, though single readings scatter.
Potency means the concentration at half of the fitted maximal effect.

A short description of this test: Cell Viability - LYMP2-022 (AID 987). Further: nearly all actives have a fitted effect of over 55% in size. To be noted: LYMP2-022 lymphoblastoid cell viability; series mostly up to 92.2 µM. The text has this:
NIH Chemical Genomics Center [NCGC]
NIH Molecular Libraries Screening Centers Network [MLSCN]
National Institutes of Environmental Health Sciences [NIEHS]
National Toxicology Program [NTP]
We have developed a 1536-well cell-based assay for quantitative high throughput screening (qHTS) against a number of cell lines to determine in vitro cytotoxicity of small molecules. This particular assay uses a human lymphoblastoid cell line (LYMP2-022) purchased from Coriell Institute for Medical Research.
NCGC Assay Protocol Summary:
The CellTiter-Glo luminescent cell viability assay (Promega) is a homogeneous method to measure the number of viable cells in culture. The end point readout of this assay is based on quantitation of intracellular ATP, an indicator of metabolic activity, using the luciferase reaction. Luciferase catalyzes the oxidation of beetle Luciferin to oxyluciferin and light in the presence of ATP. The luminescent signal is proportional to amount of ATP present.
Using the CellTiter-Glo luminescent cell viability assay, the amount of cellular ATP was measured in the lymphoblastoid cell line with complete culture medium following compound treatment for 24 hours. The assay was performed in opaque white Kalypsys 1536-well plates. In the screen, tetraoctylammonium bromide was used as positive control. Library compounds were measured for their ability to cause acute toxicity in the cell line, as reflected by a decrease in intracellular ATP levels, in a concentration-dependent manner. […] AC50 values were determined from concentration-response data modeled with the standard Hill equation.
qHTS protocol for CellTiter Glo lymphoblastoid cellular assay
[Step] [Parameter] [Value] [Description]
1. Reagent; 5 uL; 2500 lymphoblastoid cells/well
2. Time; 5 hr; 37 C incubation
4. Controls; 23 nL; Tetraoctylammonium bromide 6.4pM to 92 uM
5. Time; 24 hr; 37 C incubation
6. Reagent; 5 uL; CellTiter Glo reagent
7. Time; 30 min; Room Temperature
8. Detection; Luminescence; Viewlux plate reader
Keywords: cell viability, cytotoxicity, lymphoblastoid cell line, luminescence, NTPHTS, NTPHTS_NCGC, NIEHS, DSSTox, MLSMR, MLSCN, NIH Roadmap, qHTS, NCGC
Consider `Nc1cnn([C@@H]2O[C@H](CO)[C@@H](O)[C@H]2O)c(=O)n1`, for which the Potency entry was “inactive”.

In the case of `CCCCCCc1ccc(-c2ccc(C#N)cc2)cc1`, the Potency result is “inactive”.

With `c1cc2c3c(c1)ccc1cccc(c13)C2`, the Potency entry is “inactive”.

As to `O=C(O)c1ccc([N+](=O)[O-])cc1`, the Potency entry was “inactive”.

Regarding `N=C1C=CC(=C(c2ccc(N)cc2)c2ccc(N)cc2)C=C1`, the Potency was 3.16 µM (active).

With `C=CC(C)(O)CCCC(C)CCCC(C)CCCC(C)C` (stereo not given), the Potency entry was “inactive”.

Regarding `CCCCCCCCOc1ccc(C(=O)O)cc1`, the Potency result was “inactive”.

Take `Cc1ccc(N)cc1[N+](=O)[O-]`: the Potency entry was “inactive”.

Take `CCCCCCCC/C=C\CCCCCCCC(=O)N(CCO)CCO`: the Potency entry was “inactive”.

`O=[N+]([O-])c1ccccc1Nc1ccccc1`: the Potency entry is “inactive”.

For `Oc1ccc(O)c2c(O)cccc12`, the Potency was 50.1 µM (active).

Take `CC(=O)c1ccc(Cl)c(Cl)c1Cl`: the Potency entry was “inactive”.

Consider `Oc1ccc2c(c1)OCO2`, for which the Potency entry is “inactive”.

On to `Cc1ccccc1OCC1CO1` (stereo not given), for which the Potency entry was “inactive”.

For `COc1ccc(C)cc1N`, the Potency result was “inactive”.

Turning to `Cc1cc(=O)oc2cc(O)cc(O)c12`, the Potency entry is “inactive”.

For `Nc1ccc(N)c(Cl)c1`, the Potency was 39.8 µM (active).

For the compound `Cc1cc(-c2ccc(N=Nc3cc(S(=O)(=O)O)c4ccccc4c3N)c(C)c2)ccc1N=Nc1cc(S(=O)(=O)O)c2ccccc2c1N`, the Potency entry was “inactive”.

`C/C=C/C=C/C=O`: the Potency is 25.1 µM (active).

`CCNC(=S)NCC`: the Potency entry is “inactive”.

For the compound `O=C(Cl)c1ccc([N+](=O)[O-])cc1`, the Potency entry is “inactive”.

For `CC(=O)OC1CC(C)OC(C)O1` (stereo not given), the Potency entry is “inactive”.

Take `Cc1c(N)cccc1Cl`: the Potency entry is “inactive”.

With `Nc1ccc(N=Nc2ccccc2)c(N)c1`, the Potency entry was “inactive”.

For `Cc1ccc(C(=O)O)cc1[N+](=O)[O-]`, the Potency entry is “inactive”.

Turning to `c1ccncc1`, the Potency entry is “inactive”.

Take `COc1cc(-c2ccc(N=C=O)c(OC)c2)ccc1N=C=O`: the Potency result is “inactive”.

For `CC(=O)CC(=O)Nc1ccccc1`, the Potency entry was “inactive”.

As to `CC(C)OCC1CO1` (stereo not given), the Potency entry is “inactive”.

In the case of `Cc1cc2nc(N)sc2cc1C`, the Potency result is “inactive”.

Take `CN(C)c1ccc(Cc2ccc(N(C)C)cc2)cc1`: the Potency result was “inactive”.

For `C=CC(=O)CC`, the Potency result is “inactive”.

With `COc1ccc([N+](=O)[O-])cc1N`, the Potency entry is “inactive”.

Turning to `O=[N+]([O-])c1cc(N(CCO)CCO)ccc1NCCO`, the Potency entry was “inactive”.

As for `CCCC(=O)OC(=O)CCC`, the Potency entry was “inactive”.

For `CCOc1ccc2nc(N)sc2c1`, the Potency result is “inactive”.

`CC(C)(C)C(=O)C1C(=O)c2ccccc2C1=O`: the Potency result was “inactive”.

Turning to `CCOC(=O)C1OC1c1ccccc1` (stereo not given), the Potency entry was “inactive”.

With `CCCCC(CC)COP(=O)(OCC(CC)CCCC)OCC(CC)CCCC` (stereo not given), the Potency result was “inactive”.

As to `CC(C)COC(=O)COc1cc(Cl)c(Cl)cc1Cl`, the Potency result is “inactive”.
